This note sets out measurements from PubChem BioAssay (EPA / NIEHS).

Values joined by “and” are separate entries in the source; they are usually repeats but may differ in a detail not shown here. Equal entries are not always repeated. Inconclusive results are not listed. Active and inactive are the calls of the source. The calls were made as follows, unless noted: active = hit-call score of the fitted dose curve at least 0.9, where 1 is the maximum; inactive = score below 0.9.

Read-out in assay [1]: Pyruvate Dehydrogenase Kinase 4 (PDK4), PDK4 (gene 5166)
Briefly: LTEA_HepaRG_PDK4: Life Technologies and Expression Analysis (LTEA) Assay for Pyruvate Dehydrogenase Kinase 4 (PDK4) using HepaRG (AID 2283525). The conditions noted are these: mRNA level, 48 h; actives raise or lower the signal. The gist of the method:
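In this multiplexed human HepaRG expression assay, cells are treated 48 h with test chemicals across an eight-point range starting at 100 uM. PDK4 mRNA changes, normalized to ACTB/GAPDH/POLR2A, are fitted in both directions relative to vehicle.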

Read-out in assay [2]: NAD(P)H dehydrogenase [quinone] 1 (NQO1), NQO1 (gene 1728)
Kind of assay: LTEA_HepaRG_NQO1: Life Technologies and Expression Analysis (LTEA) Assay for NAD(P)H dehydrogenase [quinone] 1 (NQO1) using HepaRG (AID 2283526). The conditions noted are these: mRNA level, 48 h; actives raise or lower the signal. Summed up:
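Differentiated HepaRG cells, plated 48 h and then switched to serum-free induction medium, were exposed in duplicate for 48 h to 8-point half-log concentrations up to 100 uM in 0.5% DMSO. mRNA measured by qRT-PCR, normalized to ACTB, GAPDH, POLR2A; bidirectional fit versus DMSO.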

Read-out in assay [3]: Nuclear factor erythroid 2-related factor 2 (Homo sapiens) (UniProt Q16236)
Kind of assay: LTEA_HepaRG_NFE2L2: Life Technologies and Expression Analysis (LTEA) Assay for Nuclear factor erythroid 2-related factor 2 (NFE2L2) Transcription Factor using HepaRG (AID 2283527).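 As to outcome: TaqMan qRT-PCR transcript level normalised to ACTB GAPDH and POLR2A housekeeping genes.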 The settings on record: mRNA level, 48 h; actives raise or lower the signal. Summed up: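 Transcript level of NFE2L2 is the read-out, measured by microfluidic TaqMan qRT-PCR and normalized to three housekeeping genes. Human HepaRG cultures received test chemical for 48 h at up to 100 uM in half-log steps. Gain or loss of signal is fitted relative to 0.5% DMSO.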

Read-out in assay [4]: succinate dehydrogenase complex iron sulfur subunit B (SDHB), SDHB (gene 6390)
Kind of assay: LTEA_HepaRG_SDHB: Life Technologies and Expression Analysis (LTEA) Assay for succinate dehydrogenase complex iron sulfur subunit B (SDHB) using HepaRG (AID 2283528). The settings on record: mRNA level, 48 h; actives raise or lower the signal. Summed up: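 HepaRG, 48 h exposure, 8-pt half-log series from 100 uM in 0.5% DMSO, duplicates. Readout: SDHB mRNA by Fluidigm qRT-PCR vs housekeeping genes; bidirectional fit relative to DMSO.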

Read-out in assay [5]: Signal transducer and activator of transcription 3 (Homo sapiens) (UniProt P40763)
Briefly: LTEA_HepaRG_STAT3: Life Technologies and Expression Analysis (LTEA) Assay for Signal transducer and activator of transcription (STAT3) using HepaRG (AID 2283529). The conditions noted are these: mRNA level, 48 h; actives raise or lower the signal. Summed up:
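Read-out is STAT3 mRNA level by qRT-PCR, normalized to three housekeeping genes, in human HepaRG liver cells treated for 48 h. Concentrations ran from 100 uM downward in half-log steps; curves were fitted for gain or loss relative to 0.5% DMSO.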

Read-out in assay [6]: solute carrier (SLCO1B1), SLCO1B1 (gene 10599)
Briefly: LTEA_HepaRG_SLCO1B1: Life Technologies and Expression Analysis (LTEA) Assay for solute carrier (SLCO1B1) using HepaRG (AID 2283530). The settings on record: mRNA level, 48 h; actives raise or lower the signal. Summed up: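 Human HepaRG cultures treated for 48 h with an eight-concentration half-log series topping at 100 uM; SLCO1B1 measured by qRT-PCR and fitted bidirectionally relative to DMSO.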

Read-out in assay [7]: sulfotransferase 2A1 (SULT2A1), SULT2A1 (gene 6822)
Briefly: LTEA_HepaRG_SULT2A1: Life Technologies and Expression Analysis (LTEA) Assay for sulfotransferase 2A1 (SULT2A1) using HepaRG (AID 2283531). The settings on record: mRNA level, 48 h; actives raise or lower the signal. Summed up:
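Gene-expression endpoint in a human liver cell line: SULT2A1 mRNA change after 48 h chemical treatment, curves fitted in both directions relative to 0.5% DMSO vehicle. Concentrations spanned eight half-log steps from 100 uM.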

Read-out in assay [8]: Transforming Growth Factor (TGFA), TGFA (gene 7039)
Kind of assay: LTEA_HepaRG_TGFA: Life Technologies and Expression Analysis (LTEA) Assay for Transforming Growth Factor (TGFA) using HepaRG (AID 2283532). The settings on record: mRNA level, 48 h; actives raise or lower the signal. Summed up: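 HepaRG (human liver line), 48 h exposure, 8 conc. half-log down from 100 uM, 0.5% DMSO vehicle, duplicates; serum-free induction medium. TGFA mRNA by TaqMan qRT-PCR, ACTB/GAPDH/POLR2A normalization; gain/loss fit vs DMSO.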

Read-out in assay [9]: Transforming Growth Factor (TGFB1), TGFB1 (gene 7040)
Briefly: LTEA_HepaRG_TGFB1: Life Technologies and Expression Analysis (LTEA) Assay for Transforming Growth Factor (TGFB1) Transporter using HepaRG (AID 2283533). The settings on record: mRNA level, 48 h; actives raise or lower the signal. Summed up:
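Eight-point concentration-response (max 100 uM, half-log) in HepaRG under serum-free induction conditions, 48 h. TGFB1 mRNA by qRT-PCR, housekeeping-normalized.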

Read-out in another assay: TIMP1, TIMP1 (gene 7076)
Kind of assay: LTEA_HepaRG_TIMP1: Life Technologies and Expression Analysis (LTEA) Assay for TIMP1 using HepaRG (AID 2283534).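 As to outcome: TaqMan qRT-PCR signal normalized to ACTB GAPDH and POLR2A housekeeping genes.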 The conditions noted are these: mRNA level, 48 h; actives raise or lower the signal. Summed up:
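TIMP1 induction or repression in HepaRG cells after 48 h chemical exposure (eight concentrations, highest 100 uM), assessed by normalized qRT-PCR with bidirectional fitting to DMSO controls.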

Read-out in assay [10]: Tumor necrosis factor receptor 1 (TNFRSF1A), TNFRSF1A (gene 7132)
Kind of assay: LTEA_HepaRG_TNFRSF1A: Life Technologies and Expression Analysis (LTEA) Assay for Tumor necrosis factor receptor 1 (TNFRSF1A) using HepaRG (AID 2283535). The conditions noted are these: mRNA level, 48 h; actives raise or lower the signal. Summed up:
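Assay uses 48 h chemical treatment of differentiated HepaRG monolayers, tested in duplicate at eight concentrations from 100 uM downward in 0.5% DMSO. mRNA is normalized to ACTB, GAPDH and POLR2A, with induction or suppression fitted relative to vehicle.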

Read-out in assay [11]: Thyroid Hormone Responsive (THRSP), THRSP (gene 7069)
Kind of assay: LTEA_HepaRG_THRSP: Life Technologies and Expression Analysis (LTEA) Assay for Thyroid Hormone Responsive (THRSP) using HepaRG (AID 2283536). The settings on record: mRNA level, 48 h; actives raise or lower the signal. Summed up:
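mRNA induction or loss relative to 0.5% DMSO vehicle was fitted bidirectionally across an eight-point curve whose highest exposure was 100 uM. Human HepaRG liver cells received chemicals in duplicate over 48 h before RNA extraction.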

Read-out in assay [12]: UDP glucuronosyltransferase (UGT1A1), UGT1A1 (gene 54658)
Kind of assay: LTEA_HepaRG_UGT1A1: Life Technologies and Expression Analysis (LTEA) Assay for UDP glucuronosyltransferase (UGT1A1) using HepaRG (AID 2283538). The conditions noted are these: mRNA level, 48 h; actives raise or lower the signal. Summed up:
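Differentiated human HepaRG cells in serum-free induction medium were exposed in duplicate for 48 h to eight half-log concentrations up to 100 uM in 0.5% DMSO. UGT1A1 mRNA was quantified by TaqMan qRT-PCR, normalized to ACTB, GAPDH and POLR2A, and fitted bidirectionally against DMSO.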

Read-out in assay [13]: UDP glucuronosyltransferase (UGT1A6), UGT1A6 (gene 54578)
Kind of assay: LTEA_HepaRG_UGT1A6: Life Technologies and Expression Analysis (LTEA) Assay for UDP glucuronosyltransferase (UGT1A6) using HepaRG (AID 2283539). The conditions noted are these: mRNA level, 48 h; actives raise or lower the signal. Summed up:
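Measures mRNA change in HepaRG hepatic cells exposed 48 h to chemicals (eight-point, maximum 100 uM, 0.5% DMSO vehicle) in serum-free induction medium. Expression normalized to endogenous controls; DMSO served as negative control and baseline.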

Read-out in assay [14]: X-box binding protein 1 (XBP1), XBP1 (gene 7494)
Kind of assay: LTEA_HepaRG_XBP1: Life Technologies and Expression Analysis (LTEA) Assay for X-box binding protein 1 (XBP1) using HepaRG (AID 2283540). The settings on record: mRNA level, 48 h; actives raise or lower the signal. Summed up: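 Eight concentrations (half-log, highest 100 uM, 0.5% DMSO) tested in duplicate on HepaRG cells over 48 h in serum-free induction medium; qRT-PCR of XBP1 normalised to ACTB, GAPDH, POLR2A.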

A short description of assay [15]: LTEA_HepaRG_LDH_cytotoxicity: Cytotoxicity Assessment in the Life Technologies and Expression Analysis (LTEA) Assay (AID 2283563; active = hit-call score of the fitted dose curve at least 0.9, where 1 is the maximum;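 as to AC50: LDH activity released into spent culture medium as a marker of cell death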). The gist of the method: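 Spent-medium LDH after 48 h chemical exposure of HepaRG cells in serum-free induction medium; eight concentrations, half-log dilutions from 100 uM, duplicate wells, fitted upward relative to 0.5% DMSO.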
Assay [16] is described as follows: ATG_XTT_Cytotoxicity: Cytotoxicity Assessment in the Attagene TRANS-FACTORIAL HepG2 Assay (AID 2283584; active = hit-call score of the fitted dose curve at least 0.9, where 1 is the maximum). The gist of the method: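 24 h chemical exposure of reporter-transfected HepG2; XTT signal loss vs DMSO indicates cytotoxicity.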
The nature of assay [17]: TOX21_p53_BLA_p2_viability: Viability Assessment in the Tox21 HCT-116 p53 Agonism Beta-lactamase Assay, Phase 2 (AID 2283591; active = hit-call score of the fitted dose curve at least 0.9, where 1 is the maximum;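 also: compound exposure lasted 16 h at 37 °C; actives lower the ATP signal meaning cytotoxicity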). Summed up: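 Cytotoxicity readout: CellTiter-Glo ATP luminescence, 30 min at room temperature, after the beta-lactamase read. Cells were HCT116 exposed 16 h at 37C to compounds pin-transferred at 217-fold dilution from DMSO stocks.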
The target of assay [18] is Cellular tumor antigen p53 (Homo sapiens) (UniProt P04637). Briefly: TOX21_p53_BLA_p2_ratio: Tox21 HCT-116 p53 Agonism Beta-lactamase Assay, Ratio, Phase 2 (AID 2283592; active = hit-call score of the fitted dose curve at least 0.9, where 1 is the maximum). The gist of the method:
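Human colon HCT116 cells with an inducible p53 beta-lactamase reporter are exposed to test chemicals for 16 h at 37C. Reporter induction is read as the 460/530 nm emission ratio after CCF4-AM loading, normalized to DMSO.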

Read-out in assay [19]: Cellular tumor antigen p53 (Homo sapiens) (UniProt P04637)
Kind of assay: LTEA_HepaRG_TP53: Life Technologies and Expression Analysis (LTEA) Assay for Tumor Protein P53 (TP53) using HepaRG (AID 2283537). The conditions noted are these: mRNA level, 48 h; actives raise or lower the signal. Summed up:
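HepaRG, 48 h exposure, top 100 uM, half-log 8-point, 0.5% DMSO vehicle, duplicates. Read: TP53 mRNA by TaqMan qRT-PCR, normalised to ACTB/GAPDH/POLR2A; bidirectional fit vs DMSO.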

For orientation: AC50 means the concentration at which the activity in the assay is half-maximal.

Signal transducer and activator of transcription 3 (Homo sapiens), sequence (P40763 whole entry, looked up): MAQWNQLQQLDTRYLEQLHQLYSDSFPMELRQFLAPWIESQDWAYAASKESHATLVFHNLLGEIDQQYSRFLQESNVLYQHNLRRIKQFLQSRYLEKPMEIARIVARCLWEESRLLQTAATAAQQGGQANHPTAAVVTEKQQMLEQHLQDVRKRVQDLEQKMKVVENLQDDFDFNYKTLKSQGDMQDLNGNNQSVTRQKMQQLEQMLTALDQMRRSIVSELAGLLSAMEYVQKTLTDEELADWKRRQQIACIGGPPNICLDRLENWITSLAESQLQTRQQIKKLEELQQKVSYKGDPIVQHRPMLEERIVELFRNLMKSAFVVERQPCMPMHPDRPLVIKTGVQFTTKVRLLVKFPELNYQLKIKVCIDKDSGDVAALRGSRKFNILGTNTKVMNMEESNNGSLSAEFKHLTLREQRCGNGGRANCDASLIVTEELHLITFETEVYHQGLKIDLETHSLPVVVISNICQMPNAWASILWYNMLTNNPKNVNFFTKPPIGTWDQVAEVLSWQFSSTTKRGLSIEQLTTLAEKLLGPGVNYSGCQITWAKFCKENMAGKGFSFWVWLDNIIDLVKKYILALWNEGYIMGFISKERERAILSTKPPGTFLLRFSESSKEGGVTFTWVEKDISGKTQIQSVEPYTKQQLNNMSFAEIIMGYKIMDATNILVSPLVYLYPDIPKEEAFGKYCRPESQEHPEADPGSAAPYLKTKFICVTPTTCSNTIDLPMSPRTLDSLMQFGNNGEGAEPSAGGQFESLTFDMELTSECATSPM
Cellular tumor antigen p53 (Homo sapiens), sequence (P04637 whole entry, looked up): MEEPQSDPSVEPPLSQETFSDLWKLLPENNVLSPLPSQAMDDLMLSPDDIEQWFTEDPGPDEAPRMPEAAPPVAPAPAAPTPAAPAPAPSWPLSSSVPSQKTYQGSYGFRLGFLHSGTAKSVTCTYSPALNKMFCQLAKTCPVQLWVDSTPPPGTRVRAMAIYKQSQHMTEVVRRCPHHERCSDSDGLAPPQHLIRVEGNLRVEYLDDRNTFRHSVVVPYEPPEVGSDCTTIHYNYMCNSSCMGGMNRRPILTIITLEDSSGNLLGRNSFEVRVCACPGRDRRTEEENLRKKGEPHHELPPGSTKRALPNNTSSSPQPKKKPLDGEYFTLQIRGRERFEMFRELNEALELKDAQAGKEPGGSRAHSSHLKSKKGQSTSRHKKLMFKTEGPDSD
Nuclear factor erythroid 2-related factor 2 (Homo sapiens), sequence (Q16236 whole entry, looked up): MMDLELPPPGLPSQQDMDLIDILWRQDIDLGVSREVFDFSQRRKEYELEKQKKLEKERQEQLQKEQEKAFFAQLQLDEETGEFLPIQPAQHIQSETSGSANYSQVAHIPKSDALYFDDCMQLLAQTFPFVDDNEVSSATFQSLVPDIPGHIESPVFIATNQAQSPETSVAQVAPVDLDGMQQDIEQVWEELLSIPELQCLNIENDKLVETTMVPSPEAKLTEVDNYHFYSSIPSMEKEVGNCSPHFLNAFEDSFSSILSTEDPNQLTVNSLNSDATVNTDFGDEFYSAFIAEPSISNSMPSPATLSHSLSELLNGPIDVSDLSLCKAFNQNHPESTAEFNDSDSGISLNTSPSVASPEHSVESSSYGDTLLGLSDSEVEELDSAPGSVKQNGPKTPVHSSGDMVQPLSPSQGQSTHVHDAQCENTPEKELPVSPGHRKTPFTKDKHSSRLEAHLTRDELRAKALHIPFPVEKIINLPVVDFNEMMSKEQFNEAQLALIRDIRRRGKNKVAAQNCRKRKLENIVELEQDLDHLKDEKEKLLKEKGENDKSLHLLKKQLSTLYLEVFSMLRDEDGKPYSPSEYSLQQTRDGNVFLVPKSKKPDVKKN

`O=C(O)C(F)(F)C(F)(F)C(F)(F)C(F)(F)C(F)(F)C(F)(F)C(F)(F)C(F)(F)F`: the concentration at half-maximal activity (AC50) in assay [1] is 32.8 µM (active); in assay [3] it was 74.9 µM (active); in assay [6], 90.8 µM (active); in assay [7] it was 77.4 µM (active); in [8], 67.1 µM (active); in assay [9] it was 73.5 µM (active). The AC50 in assay [11] was 58.6 µM (active); in assay [12] it was 85.4 µM (active); in assay [13] it was 82.9 µM (active); in assay [15], 78.6 µM (active); in [17] it was 85.3 µM (active). The outcome in assay [2] is “inactive”; in assay [4] it was “inactive”; in assay [5] it was “inactive”; in the assay with TIMP1, TIMP1 (gene 7076), “inactive”; in [10], “inactive”; in [14], “inactive”. Also, the call in [16] and in assay [18] was inactive.
For the compound `Cc1cc(O)ccc1Cl`, the compound was classed as inactive in assay [1], in assay [2], in assay [3], in assay [4], in assay [5] and in assay [6]. Moreover, the outcome was “inactive” in assay [7]; “inactive” in [8]; “inactive” in assay [9]; “inactive” in the assay with TIMP1, TIMP1 (gene 7076); “inactive” in assay [10]; “inactive” in assay [11]. The compound was called inactive in [12], in [13], in assay [14], in [15], in assay [16] and in assay [17]. The result in assay [18] was inactive.
As for `Oc1c(Cl)c(Cl)c(Cl)c(Cl)c1Cl`, the compound was called inactive in assay [1], in [3], in [16] and in assay [17]. The AC50 in assay [2] is 6.48 µM (active); in assay [4], 2.04 µM (active); in [5], 1.19 µM (active); in assay [6] it was 3.96 µM (active); in assay [7], 4.65 µM (active); in [8], 12.3 µM (active). Moreover, the AC50 in assay [9] was 5.06 µM (active); with TIMP1, TIMP1 (gene 7076), 14.9 µM (active); in assay [10] it was 5.95 µM (active); in [11], 3.94 µM (active); in assay [19] it was 6.71 µM (active); in [12] it was 3.76 µM (active). Moreover, the AC50 in assay [13] is 6.77 µM (active); in assay [14], 6.22 µM (active); in assay [15], 6.81 µM (active); in assay [18] it was 8.58 µM (active) and 1.98 µM (active).
